# Laboratory results: PubChem BioAssay (Tox21)
# Values joined by “and” are separate entries in the source; they are usually repeats but may differ in a detail not shown here. Equal values may be shown once. Records with an inconclusive call do not appear. A call without a number means that no potency is given here. A structure can be active in one record and inactive in another. Active and inactive are the calls of the source. Unless noted, the call rests on the fitted dose curve; in most records, active means well fitted curve in the direction sought with a large enough effect in the repeat runs; inconclusive means weak or mixed curves; inactive means no such curve, though single readings can be large; an effect the other way counts as inactive or inconclusive.
# Key:
# [1] = qHTS assay for small molecule agonists of the p53 signaling pathway (AID 651631; calls by dose curve; further: nearly all actives have a fitted effect of over 15% in size; further: potency means the concentration at half of the fitted maximal effect)
# Summary of the method: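 We treat p53RE-bla HCT-116 cells with compounds for 16 h at 37 °C, add LiveBLAzer B/G FRET substrate for 2 h at room temperature, and measure fluorescence intensity.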
# [2] = qHTS assay for small molecules that induce genotoxicity in human embryonic kidney cells expressing luciferase-tagged ATAD5 (AID 651632); further: nearly all actives have a fitted effect of over 15% in size
# Summary of the method: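 A rise in luciferase signal from ATAD5-tagged HEK293T cells marks genetic stress. Cells were exposed to compounds for 16 hr at 37C, 5% CO2, then luciferase was quantified after a 30 min room-temperature incubation with Amplite.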
# [3] = qHTS assay for small molecule agonists of the p53 signaling pathway - cell viability (AID 651633; calls by dose curve;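 further: p53RE-bla HCT reporter cells with a stable beta-lactamase p53 reporter; series mostly up to about 83 µM; nearly all actives have a fitted effect of over 30% in size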)
# Summary of the method: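 Viability counter-read: CellTiter-Glo luminescence (30 min, room temperature) in the same p53RE-bla plates. These plates had been exposed to compounds for 16 h at 37 C.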
# [4] = qHTS assay to test for compound auto fluorescence at 590 nm (red) in HepG2 cells (AID 720674)
# Summary of the method: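 We screened compounds on adherent HepG2 cells, incubating them for an hour at 37 C in 5% CO2 before reading emission at 590 nm under 540 nm excitation; values reflect equivalence to Rose Bengal sodium fluorescence.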
# [5] = qHTS assay to test for compound auto fluorescence at 535 nm (green) in HepG2 cells (AID 720675)
# [6] = qHTS assay to test for compound auto fluorescence at 460 nm (blue) in HEK293 cells (AID 720678)
# Summary of the method: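 Cells were seeded and left to adhere for 4-5 hr at 37C. Compounds were then pin-transferred. After an overnight incubation at 37C under 5% CO2, intrinsic fluorescence at 405/460 nm was measured and referenced to triamterene.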
# [7] = qHTS assay to test for compound auto fluorescence at 590 nm (red) in HEK293 cells (AID 720679)
# Summary of the method: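 Each well held 2,000 HEK293 cells in medium containing 10% dialyzed FBS. Following 4-5 hr attachment at 37C, 23 nL test compound or DMSO was added; plates sat overnight, and red fluorescence (540/590nm) was recorded.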
# [8] = qHTS assay to test for compound auto fluorescence at 460 nm (blue) in HEK293 cell free culture (AID 720681)
# Summary of the method: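 Blue fluorescence (Ex 405/Em 460 nm, triamterene-equivalent) was read immediately after pin transfer of compound or DMSO into medium (DMEM, 10% FBS) without cells.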
# [9] = qHTS assay to test for compound auto fluorescence at 590 nm (red) in HEK293 cell free culture (AID 720683)
# Summary of the method: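 Red-channel autofluorescence of compounds in culture medium (DMEM, 10% FBS), no cells, measured at 540/590 nm. Rose Bengal sodium is the reference fluorophore for equivalence.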
# [10] = qHTS assay to test for compound auto fluorescence at 590 nm (red) in HepG2 cell free culture (AID 720684)
# Summary of the method: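 No cells present: MEM + 10% FBS only. Compound pinned in, red label read (540/590 nm). Activity = fluorescence equivalent to Rose Bengal sodium.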
# [11] = qHTS assay to test for compound auto fluorescence at 460 nm (blue) in HepG2 cell free culture (AID 720685)
# Summary of the method: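 Cell-free plates of MEM plus 10% FBS received 23 nL compound or DMSO vehicle; blue-channel (405/460 nm) intensity scored against triamterene as reference fluorophore.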
# [12] = qHTS assay to test for compound auto fluorescence at 535 nm (green) in HepG2 cell free culture (AID 720686)
# [13] = qHTS assay to test for compound auto fluorescence at 460 nm (blue) in HepG2 cells (AID 720687)
# Summary of the method: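 Blue-channel autofluorescence (Ex/Em 405/460 nm, triamterene-equivalent) was measured after 1 hr compound exposure at 37 C, 5% CO2. Cells were HepG2, plated overnight at 37 C in MEM plus 10% FBS.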
# [14] = qHTS assay for small molecules that induce genotoxicity in human embryonic kidney cells expressing luciferase-tagged ATAD5 - cell viability (AID 651634; calls by dose curve; further: nearly all actives have a fitted effect of over 25% in size)
# Summary of the method: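 Cytotoxicity counter-readout: after 15.5 hr compound treatment at 37C, live-cell protease activity in ATAD5-luciferase HEK293T cells measured by CellTiter-Fluor fluorescence, 30 min development at 37C.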
# [15] = qHTS assay for small molecule disruptors of the mitochondrial membrane potential - cell viability (AID 720634; calls by dose curve; further: nearly all actives have a fitted effect of over 20% in size; further: potency means the concentration at half of the fitted maximal effect)
# Summary of the method: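 Cytotoxicity was quantified from ATP content by CellTiter-Glo luminescence in the same wells as the MMP dye read-out. HepG2 (2,000 cells/well) were plated overnight and exposed to compounds for 1 hr at 37 C.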
# [16] = qHTS assay for small molecule disruptors of the mitochondrial membrane potential (AID 720635); further: potency means the concentration at half of the fitted maximal effect
# Summary of the method: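 Mitochondrial membrane potential tracked with Mito-MPS dye, red aggregates (ex 540/em 590 nm) against green monomers (ex 490/em 535 nm). Compound treatment 1 hr at 37C, dye 30 min in HepG2.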
# [17] = qHTS assay to test for compound auto fluorescence at 535 nm (green) in HEK293 cells (AID 720680)
# [18] = qHTS assay to test for compound auto fluorescence at 535 nm (green) in HEK293 cell free culture (AID 720682)
# Summary of the method: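 Green-channel intensity (Ex/Em 485/535 nm) was recorded from compound-treated wells containing only DMEM with 10% FBS. Fluorescein provided the equivalency standard.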
# [19] = target: Glucocorticoid receptor (Homo sapiens) (UniProt P04150); assay: qHTS assay to identify small molecule agonists of the glucocorticoid receptor (GR) signaling pathway (AID 720691; active means well fitted activation curve with a large enough effect in the signal ratio in the repeat runs, not every such curve was filed as active; the % refers to the signal ratio)
# Chain of Glucocorticoid receptor (Homo sapiens) (P04150 whole entry, looked up): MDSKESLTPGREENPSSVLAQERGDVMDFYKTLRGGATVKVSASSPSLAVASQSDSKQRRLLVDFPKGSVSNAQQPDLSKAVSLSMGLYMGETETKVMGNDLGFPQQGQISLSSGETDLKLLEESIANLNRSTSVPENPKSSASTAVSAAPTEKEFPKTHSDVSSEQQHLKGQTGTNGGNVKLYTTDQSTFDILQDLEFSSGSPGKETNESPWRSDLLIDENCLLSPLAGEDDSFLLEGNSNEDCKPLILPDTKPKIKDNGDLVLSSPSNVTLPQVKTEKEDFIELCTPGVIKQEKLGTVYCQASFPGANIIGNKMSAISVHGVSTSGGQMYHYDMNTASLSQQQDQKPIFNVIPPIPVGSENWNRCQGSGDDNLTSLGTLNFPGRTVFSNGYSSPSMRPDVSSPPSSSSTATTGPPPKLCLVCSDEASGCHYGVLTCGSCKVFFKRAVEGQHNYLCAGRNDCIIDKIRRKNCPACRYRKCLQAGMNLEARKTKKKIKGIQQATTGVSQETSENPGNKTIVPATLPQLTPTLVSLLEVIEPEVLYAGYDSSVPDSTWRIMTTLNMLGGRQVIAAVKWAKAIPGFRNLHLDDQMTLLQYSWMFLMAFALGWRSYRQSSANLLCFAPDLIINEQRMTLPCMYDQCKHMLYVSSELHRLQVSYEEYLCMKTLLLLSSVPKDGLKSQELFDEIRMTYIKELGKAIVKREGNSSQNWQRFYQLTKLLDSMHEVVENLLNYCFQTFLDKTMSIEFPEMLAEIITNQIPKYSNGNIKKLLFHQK
# Summary of the method: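 Agonist-mode qHTS in HeLa cells stably expressing a glucocorticoid-response-element beta-lactamase reporter. Fluorescence intensity read with FRET substrate (2 h, room temperature) after 18 h compound treatment at 37 C.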
# [20] = target: Glucocorticoid receptor (Homo sapiens) (UniProt P04150); assay: qHTS assay to identify small molecule antagonists of the glucocorticoid receptor (GR) signaling pathway (AID 720692; active means well fitted inhibition curve with a large enough effect in the signal ratio in the repeat runs, not every such curve was filed as active; the % refers to the signal ratio)
# Summary of the method: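 Inhibition of dexamethasone-driven (5 nM final) beta-lactamase expression was measured in GRE-reporter HeLa cells over 18 h at 37C. Fluorescence was read after 2 h with the B/G FRET substrate at room temperature.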
smiles,measurement,setting,value
COP(=O)(OC)O/C(C)=C/C(=O)N(C)C,Potency,[1],inactive
same,outcome,[2],inactive
same,Potency,[3],inactive
same,outcome,[4],inactive
same,outcome,[5],inactive
same,outcome,[6],inactive
same,outcome,[7],inactive
same,outcome,[8],inactive
same,outcome,[9],inactive
same,outcome,[10],inactive
same,outcome,[11],inactive
same,outcome,[12],inactive
same,outcome,[13],inactive
O=C(O)C(Br)(Br)Br,outcome,[2],inactive
same,Potency,[3],inactive
same,Potency,[14],inactive
same,Potency,[15],inactive
same,Potency,[16],inactive
same,outcome,[4],inactive
same,outcome,[5],inactive
same,outcome,[6],inactive
same,outcome,[7],inactive
same,outcome,[17],inactive
same,outcome,[8],inactive
same,outcome,[18],inactive
same,outcome,[9],inactive
same,outcome,[10],inactive
same,outcome,[11],inactive
same,outcome,[13],inactive
CCC1(c2ccccc2)C(=O)N(COC)C(=O)N(COC)C1=O,outcome,[2],inactive
same,Potency,[3],inactive
same,Potency,[14],inactive
same,Potency,[15],inactive
same,Potency,[16],inactive
same,outcome,[4],inactive
same,outcome,[5],inactive
same,outcome,[6],inactive
same,outcome,[7],inactive
same,outcome,[8],inactive
same,outcome,[18],inactive
same,outcome,[9],inactive
same,outcome,[10],inactive
same,outcome,[11],inactive
same,outcome,[12],inactive
same,outcome,[13],inactive
same,Potency,[19],inactive
same,Potency,[20],inactive
O=C1C2CC=CCC2C(=O)N1SC(Cl)(Cl)Cl (stereo not drawn),Potency,[1],5.96 µM (active)
same,outcome,[2],inactive
same,Potency,[3],inactive
same,Potency,[15],29.8 µM (active) and inactive and 60.1 µM (active)
same,Potency,[16],8.41 µM (active) and 43.1 µM (active) and 8.49 µM (active)
same,outcome,[4],inactive
same,outcome,[5],inactive
same,outcome,[6],inactive
same,outcome,[7],inactive
same,outcome,[8],inactive
same,outcome,[9],inactive
same,outcome,[10],inactive
same,outcome,[11],inactive
same,outcome,[12],inactive
same,outcome,[13],inactive
CCOC1Oc2ccc(OS(C)(=O)=O)cc2C1(C)C (stereo not drawn),outcome,[2],inactive
same,Potency,[3],inactive
same,Potency,[14],inactive
same,Potency,[15],inactive
same,Potency,[16],inactive
same,outcome,[4],inactive
same,outcome,[5],inactive
same,outcome,[6],inactive
same,outcome,[7],inactive
same,outcome,[17],inactive
same,outcome,[8],inactive
same,outcome,[18],inactive
same,outcome,[9],inactive
same,outcome,[10],inactive
same,outcome,[11],inactive
same,outcome,[12],inactive
same,outcome,[13],inactive
CN1C(=O)COc2c(C(=O)NC3CN4CCC3CC4)cc(Cl)cc21 (stereo not drawn),outcome,[2],inactive
same,Potency,[3],inactive
same,Potency,[14],inactive
same,Potency,[15],inactive
same,outcome,[4],inactive
same,outcome,[5],inactive
same,outcome,[6],inactive
same,outcome,[7],inactive
same,outcome,[17],inactive
same,outcome,[8],inactive
same,outcome,[18],inactive
same,outcome,[9],inactive
same,outcome,[10],inactive
same,outcome,[11],inactive
same,outcome,[12],inactive
same,outcome,[13],inactive
NCC1(CC(=O)O)CCCCC1,Potency,[1],inactive
same,outcome,[2],inactive
same,Potency,[3],inactive
same,Potency,[15],inactive
same,Potency,[16],inactive
same,"fluorescence, relative to Rose Bengal",[4],0.106% [at 18.6 µM] (inactive)
same,"fluorescence, % of fluorescein control",[5],0.0214% [at 18.6 µM] (inactive)
same,"fluorescence, % of triamterene",[6],0.0823% [at 18.6 µM] (inactive)
same,"fluorescence, % of fluorescent control",[7],0.0233% [at 18.6 µM] (inactive)
same,"fluorescence, % of fluorescein",[17],0.112% [at 18.6 µM] (inactive)
same,"fluorescence, % of fluorescent control",[8],0.0173% [at 18.6 µM] (inactive)
same,"fluorescence, % of fluorescent control",[9],0.0512% [at 18.6 µM] (inactive)
same,"fluorescence, % of fluorescent control",[11],0.0583% [at 18.6 µM] (inactive)
same,"fluorescence, % of fluorescent control",[13],0.027% [at 18.6 µM] (inactive)
same,Potency,[19],inactive
same,Potency,[20],inactive
CCOC(=O)COc1ccc(Cl)cc1Cl,outcome,[2],inactive
same,Potency,[3],inactive
same,Potency,[14],inactive
same,Potency,[15],inactive
same,outcome,[4],inactive
same,outcome,[5],inactive
same,outcome,[6],inactive
same,outcome,[7],inactive
same,outcome,[17],inactive
same,outcome,[8],inactive
same,outcome,[18],inactive
same,outcome,[9],inactive
same,outcome,[10],inactive
same,outcome,[11],inactive
same,outcome,[12],inactive
same,outcome,[13],inactive
same,Potency,[19],inactive
